Data on 54 compounds can be found in article PMC4336329 (PLoS ONE, 2015).

The campaign covered roughly 310,000 compounds. About 14,000 (4.5%) showed an effect of 50% or more. The effect is printed as a negative number. Only a selection was taken, and strong results are over-represented in it overall.
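Also: peak tail current of the secondary pulse compared with the same well before compound.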

For the experiment, the target named is human ether-à-go-go-related gene (hERG) potassium channel (human, UniProt Q12809). Put plainly: primary screen, population patch clamp on CHO cells stably expressing hERG; higher = less effect of the substance.
Chain of human ether-à-go-go-related gene (hERG) potassium channel (Q12809 whole entry, looked up): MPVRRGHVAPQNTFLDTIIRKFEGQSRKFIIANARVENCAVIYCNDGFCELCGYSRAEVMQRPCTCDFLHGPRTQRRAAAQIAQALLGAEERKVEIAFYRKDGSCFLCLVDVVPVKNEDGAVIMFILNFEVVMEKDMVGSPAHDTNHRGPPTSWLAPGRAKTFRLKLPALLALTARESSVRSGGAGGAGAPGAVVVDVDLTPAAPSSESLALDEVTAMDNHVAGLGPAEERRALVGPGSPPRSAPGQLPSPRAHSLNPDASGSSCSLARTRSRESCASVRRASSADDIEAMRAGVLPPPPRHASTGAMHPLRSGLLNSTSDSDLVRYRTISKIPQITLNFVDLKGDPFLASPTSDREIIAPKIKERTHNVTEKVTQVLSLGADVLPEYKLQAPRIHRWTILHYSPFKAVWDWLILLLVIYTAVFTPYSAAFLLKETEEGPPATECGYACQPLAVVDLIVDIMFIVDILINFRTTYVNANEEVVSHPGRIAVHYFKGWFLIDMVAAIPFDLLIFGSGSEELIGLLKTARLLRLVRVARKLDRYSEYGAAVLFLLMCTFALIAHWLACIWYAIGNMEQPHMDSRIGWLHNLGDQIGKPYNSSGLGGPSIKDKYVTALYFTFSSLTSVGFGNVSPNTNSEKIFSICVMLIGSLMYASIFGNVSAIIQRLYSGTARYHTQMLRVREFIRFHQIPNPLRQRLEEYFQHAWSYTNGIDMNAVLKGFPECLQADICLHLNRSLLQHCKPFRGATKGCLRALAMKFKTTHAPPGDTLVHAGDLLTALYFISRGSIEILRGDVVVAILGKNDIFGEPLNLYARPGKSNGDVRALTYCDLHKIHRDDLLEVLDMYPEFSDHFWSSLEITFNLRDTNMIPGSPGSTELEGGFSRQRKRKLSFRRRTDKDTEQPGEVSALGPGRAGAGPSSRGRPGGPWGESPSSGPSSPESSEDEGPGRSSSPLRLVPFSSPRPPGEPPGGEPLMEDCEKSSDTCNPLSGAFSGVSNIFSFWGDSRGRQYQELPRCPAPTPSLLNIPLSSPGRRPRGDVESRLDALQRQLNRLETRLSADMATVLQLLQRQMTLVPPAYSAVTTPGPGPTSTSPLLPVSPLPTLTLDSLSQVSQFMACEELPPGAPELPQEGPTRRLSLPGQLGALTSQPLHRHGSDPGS
Consider `Cc1ccc(S(=O)(=O)Nc2ccc(Cl)cn2)cc1C`, for which the “hERG current change (%, negative = inhibition) at 10uM” value came to 15%. As to `CNC(=O)c1csc(-c2ccc(Cl)cc2)n1`, the “hERG current change (%, negative = inhibition) at 10uM” value was -4.29%. To `CCN(C(=S)Nc1cccc(C)c1)c1ccccc1` belongs 13.2%; to `O=C(CSc1ccc([N+](=O)[O-])cn1)Nc1ccccc1N1CCOCC1`, -19.2%. To `CCCCCCOc1ccc(/C(C)=N/NC2=NCCN2)cc1` belongs -19.9%; to `CCOC(=O)C1(CC)CC(CSc2nc3ccccc3[nH]2)OC1=O.Cl` (stereo not drawn), -2.61%. As to `COc1ccc(NC(=O)C(C)Sc2nnc(C3CC3)n2C2CC2)cc1` (stereo not drawn), the “hERG current change (%, negative = inhibition) at 10uM” value is given as -13.3%. Regarding `O=Cc1ccccc1OCCCOc1cccc2cccnc12`, the “hERG current change (%, negative = inhibition) at 10uM” value was -4.59%. Turning to `Cc1nn(Cc2c(Cl)cccc2Cl)c(Cl)c1C(=O)O`, the “hERG current change (%, negative = inhibition) at 10uM” value was found to be 14.4%. To `CCN1CCN(C(c2cccs2)C(C)NC(=O)c2cccc(OC)c2)CC1` (stereo not drawn) belongs -4.05%. Consider `CCN1CCCC1CNC(=O)C(=O)NCCc1ccc(OC)c(OC)c1` (stereo not drawn), for which the “hERG current change (%, negative = inhibition) at 10uM” value amounted to -1.49%. On to `CNC(=S)Nc1cc(C)ccc1OC(F)F`, for which the “hERG current change (%, negative = inhibition) at 10uM” value is listed as 2.85%. On to `O=C(CN1CCN(CC(=O)Nc2ccc(F)cc2)CC1)NCC1(N2CCOCC2)CCCCC1`, for which the “hERG current change (%, negative = inhibition) at 10uM” value is given as -73.4%. With `NC(=O)c1nn(-c2ccccc2)nc1N`, the “hERG current change (%, negative = inhibition) at 10uM” value is 0.947%. As to `OC(C#CCN1CCCCC1)(c1ccccc1)c1ccccc1`, the “hERG current change (%, negative = inhibition) at 10uM” value is listed as -24.6%. For the compound `COc1ccc(NC(=S)N/C(=N/S(=O)(=O)c2ccc(C)cc2)c2ccccc2)cc1`, the “hERG current change (%, negative = inhibition) at 10uM” value is 21.2%. For the compound `CCOC(=O)N1CCN(c2nnnn2-c2ccccc2)CC1`, the “hERG current change (%, negative = inhibition) at 10uM” value was -0.913%. As for `Cc1cc(C)c(C)c(S(=O)(=O)N2CCC(C(=O)NCCCN3CCCC3=O)CC2)c1C`, the “hERG current change (%, negative = inhibition) at 10uM” value is given as -70%. Take `CC1CCCCN1C/C=C/c1ccccc1[N+](=O)[O-]` (stereo not drawn): the “hERG current change (%, negative = inhibition) at 10uM” value is recorded as -39%. As for `Cc1cccc2cc(/C=N/NC(=O)c3ccccc3O)c(Cl)nc12`, the “hERG current change (%, negative = inhibition) at 10uM” value turned out to be -2.17%. For the compound `COCCNC(=O)CN1C2CCC1CC(O)(c1cccnc1)C2` (stereo not drawn), the “hERG current change (%, negative = inhibition) at 10uM” value is 0.682%.

Turning to `CCCCCCc1ccc(N2C[C@H](CCCCC)[C@@H](CC(=O)NCc3ccccc3)C2=O)cc1`, the “hERG current change (%, negative = inhibition) at 10uM” value was -1.8%. Consider `COC(=O)C1=C(C(=O)OC)[C@@H]2N(C)c3ccc(OC)cc3[C@@]23C[C@@H](C(=O)OC)N(C(=O)NC2CCCCC2)C3=N1`, for which the “hERG current change (%, negative = inhibition) at 10uM” value came out at -26%.

On to `COc1ccccc1C(=O)Nc1ccc(S(=O)(=O)N2CCc3ccccc32)cc1`, for which the “hERG current change (%, negative = inhibition) at 10uM” value was -77%. Take `COc1cc(CN2CCC(CO)(Cc3cccc(C(F)(F)F)c3)CC2)ccc1F`: the “hERG current change (%, negative = inhibition) at 10uM” value was -68.7%. Take `O=[N+]([O-])c1ccc2c(c1)OCCOCCOCCOCCOCCOCCO2`: the “hERG current change (%, negative = inhibition) at 10uM” value is given as -64.1%.

On to `O=C(O)c1ccc(S(=O)(=O)c2ccc(Sc3ccc(C(=O)O)c(C(=O)O)c3)cc2)cc1`, for which the “hERG current change (%, negative = inhibition) at 10uM” value is on record as 23.3%. As for `Cc1cc(C)n2nc(C(=O)Nc3cccc(S(=O)(=O)N(C)c4ccccc4)c3)nc2n1`, the “hERG current change (%, negative = inhibition) at 10uM” value is -68.3%. On to `Cc1ccc(C(=O)N/C(=C/c2cccnc2)C(=O)NCc2ccco2)cc1`, for which the “hERG current change (%, negative = inhibition) at 10uM” value is -41.7%. Take `O=C(/C=C/c1ccc(OC(F)F)cc1)Nc1cccc(S(=O)(=O)N2CCOCC2)c1`: the “hERG current change (%, negative = inhibition) at 10uM” value is on record as 14.2%. Regarding `COc1cc(Br)c(CC(=O)NC2CC2)cc1OC`, the “hERG current change (%, negative = inhibition) at 10uM” value was found to be 17.8%.

As for `CN(C)CCN1C(=O)C2C3C=CC(C3)C2C1=O` (stereo not drawn), the “hERG current change (%, negative = inhibition) at 10uM” value is on record as 20.6%. As for `O=C(NNC(=O)C1CC=CCC1C(=O)O)c1ccc(Cl)cc1` (stereo not drawn), the “hERG current change (%, negative = inhibition) at 10uM” value is 20.6%. To `COc1ccc(NC(=O)c2cn(CCC#N)nc2-c2ccc([N+](=O)[O-])cc2)cc1` belongs 2.58%; to `COCC(=O)NC1CC2CCCC(C1)N2Cc1ccccc1` (stereo not drawn), -4.63%. On to `CS(=O)(=O)N1CCC(C(=O)c2cccc(Cl)c2)CC1`, for which the “hERG current change (%, negative = inhibition) at 10uM” value is reported as -0.907%. As for `Cc1ccc(SC(C)c2nc(-c3ccncc3)no2)cc1` (stereo not drawn), the “hERG current change (%, negative = inhibition) at 10uM” value is listed as -24.3%. As for `Cc1ccc(NC(=O)CNCc2ccccc2)c(Br)c1`, the “hERG current change (%, negative = inhibition) at 10uM” value is listed as 0.831%. Consider `COc1ccc(CCn2c(=S)[nH]c3cc(C(=O)NCc4ccco4)ccc3c2=O)cc1OC`, for which the “hERG current change (%, negative = inhibition) at 10uM” value is -1.08%. For the compound `O=C(O)C(=O)O.OC(COC(c1ccc(F)cc1)c1ccc(F)cc1)CN1CCCC1` (stereo not drawn), the “hERG current change (%, negative = inhibition) at 10uM” value was -70.6%. For the compound `COc1cc(/C(C)=N/N2CCN(Cc3ccc(C)cc3)CC2)ccc1O`, the “hERG current change (%, negative = inhibition) at 10uM” value is -44.3%. As to `COc1ccc(C)cc1Nc1n[n+](-c2ccccc2)c(-c2ccc(OC)c(OC)c2OC)s1.[Cl-]`, the “hERG current change (%, negative = inhibition) at 10uM” value is given as -71.8%.

Consider `N#CCC(=O)Nc1ccc(C(=O)N2CCN(c3ccccn3)CC2)cc1`, for which the “hERG current change (%, negative = inhibition) at 10uM” value is recorded as 18.4%. On to `O=C(Cc1ccc(Cl)cc1)N/N=C/c1ccncc1`, for which the “hERG current change (%, negative = inhibition) at 10uM” value is -27.3%.

Consider `COc1ccc(NC(C)=O)cc1S(=O)(=O)NC(C)c1ccc(-n2ccnc2)cc1` (stereo not drawn), for which the “hERG current change (%, negative = inhibition) at 10uM” value was -3.74%. As for `CCOc1cc(C2Nc3ccccc3C(=O)N2c2ccccc2)c(Br)cc1OCC(=O)O` (stereo not drawn), the “hERG current change (%, negative = inhibition) at 10uM” value is listed as -53.8%. Consider `Fc1ccc(-n2cc(CNCCc3cccnc3)c(-c3ccccc3Cl)n2)cc1`, for which the “hERG current change (%, negative = inhibition) at 10uM” value is -51.9%. As for `CC(C)CC(=O)C(=O)[O-].[Na+]`, the “hERG current change (%, negative = inhibition) at 10uM” value is given as -0.864%. On to `Cc1nc(-c2ccc(C(=O)Nc3cccc(Br)c3)cc2)cs1`, for which the “hERG current change (%, negative = inhibition) at 10uM” value came to 7.02%. As for `CCOC(=O)c1ccc(COC(=O)c2cc3ccccc3oc2=O)o1`, the “hERG current change (%, negative = inhibition) at 10uM” value is recorded as -48.6%. Take `CCO.NCCc1c[nH]c2ccc(C(N)=O)cc12.O=C([O-])/C=C\C(=O)[O-]`: the “hERG current change (%, negative = inhibition) at 10uM” value was determined as 11.6%. To `O=C(NCCC(=O)N(CCc1ccccc1)Cc1ccccc1)c1ccccc1Cl` belongs -72.9%; to `CCn1c(SCC(=O)NCCc2ccc(F)cc2)nnc1-c1cccs1`, -61.9%; to `COc1ccc(CCNC(C)CCc2ccc(OC)cc2)cc1` (stereo not drawn), -13%.
